# Laboratory results reported in the supplement of paper PMC9694430.
# Experiments:
# Experiment in all cases: thermal shift delta Tm vs DMSO control; higher = stronger stabilization (binding)
# Settings in all cases: 12.5 µM; protein concentration 2 µM
# LOC_OS01G57100-cb003 = system: LOC_OS01G57100-cb003
# Outline: (§1)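 Heating from 25°C to 95°C at 0.05°C/s, fluorescence was recorded for 19.5 μl wells of 2 μM E. coli-expressed, purified rice kinase domain in 100 mM potassium phosphate pH 7.5, 150 mM NaCl, 10% glycerol and 5 × SYPRO Orange with compound in DMSO. Boltzmann fits gave melting temperatures for this differential scanning fluorimetry assay. The shift reported is the mean of three replicates against the DMSO-only protein.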
# LOC_OS01G60330-cb001 = system: LOC_OS01G60330-cb001
# Outline: as §1
# LOC_OS01G60700-cb002 = system: LOC_OS01G60700-cb002
# Outline: as §1
# LOC_OS01G63280-cb003 = system: LOC_OS01G63280-cb003
# Outline: as §1
# LOC_OS01G67340-cb003 = system: LOC_OS01G67340-cb003
# Outline: as §1
# LOC_OS01G70970-cb002 = system: LOC_OS01G70970-cb002
# Outline: as §1
# LOC_OS02G07810-cb001 = system: LOC_OS02G07810-cb001
# Outline: as §1
# LOC_OS02G08530-cb003 = system: LOC_OS02G08530-cb003
# Outline: as §1
# LOC_OS02G14120-cb001 = system: LOC_OS02G14120-cb001
# Outline: as §1
# LOC_OS02G17970-cb001 = system: LOC_OS02G17970-cb001
# Outline: as §1
# 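Further: purified Escherichia coli-expressed rice kinase domain construct.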
Structure (SMILES),thermal shift delta Tm (LOC_OS01G57100-cb003),thermal shift delta Tm (LOC_OS01G60330-cb001),thermal shift delta Tm (LOC_OS01G60700-cb002),thermal shift delta Tm (LOC_OS01G63280-cb003),thermal shift delta Tm (LOC_OS01G67340-cb003),thermal shift delta Tm (LOC_OS01G70970-cb002),thermal shift delta Tm (LOC_OS02G07810-cb001),thermal shift delta Tm (LOC_OS02G08530-cb003),thermal shift delta Tm (LOC_OS02G14120-cb001),thermal shift delta Tm (LOC_OS02G17970-cb001)
O=C(O)c1ccc2c3c1cccc3c(=O)n1c3ccccc3nc21,1.73 °C,3.73 °C,1 °C,0.76 °C,1 °C,0.87 °C,0.5 °C,0.93 °C,3.53 °C,0.44 °C
C=CC(=O)Nc1cc(Nc2nccc(-c3c[nH]c4ccccc34)n2)c(OC)cc1N(C)CCN(C)C,1.63 °C,0.87 °C,1.61 °C,0.65 °C,0.79 °C,0.59 °C,0.87 °C,5.01 °C,4.93 °C,1.65 °C
"CO[C@H]1C[C@@H]2CC[C@@H](C)[C@@](O)(O2)C(=O)C(=O)N2CCCC[C@H]2C(=O)O[C@H]([C@H](C)C[C@@H]2CC[C@@H](OP(C)(C)=O)[C@H](OC)C2)CC(=O)[C@H](C)/C=C(\C)[C@@H](O)[C@@H](OC)C(=O)[C@H](C)C[C@H](C)/C=C/C=C/C=C/1C [Ridaforolimus (Deforolimus, MK-8669)]",0.89 °C,1.16 °C,0.84 °C,0.17 °C,-0.64 °C,0.14 °C,0.4 °C,0.57 °C,0.4 °C,0.27 °C
CN1CCN(C2CCN(C(=O)Nc3cc(Oc4ccc(NC(=O)C5(C(=O)Nc6ccc(F)cc6)CC5)c(F)c4)ccn3)CC2)CC1 [Golvatinib (E7050)],0.49 °C,0.6 °C,1.6 °C,0.78 °C,0.24 °C,0.6 °C,0.4 °C,0.79 °C,0.6 °C,2.14 °C
Cc1ccc(NC(=O)c2ccc(CN3CCN(C)CC3)cc2)cc1Nc1nc(-c2cccnc2)cs1 [Masitinib (AB1010)],0.04 °C,1.59 °C,0.59 °C,0.19 °C,-0.46 °C,0.24 °C,0.34 °C,0.9 °C,0.12 °C,0.55 °C
OCCn1cc(-c2ccc3c(c2)CC/C3=N\O)c(-c2ccncc2)n1,0.82 °C,1.25 °C,0.99 °C,0.67 °C,-0.31 °C,0.26 °C,1.43 °C,1 °C,0.49 °C,0.48 °C
